# Laboratory results from PMC7862700, “An all-to-all approach to the identification of sequence-specific readers for epigenetic DNA modifications on cytosine”.
# Key:
# Assay in all cases: DAPPL (digital affinity profiling via proximity ligation, sequencing); 10 mM Tris-HCl pH 7.5, 50 mM NaCl, 1 mM DTT, 4% glycerol, room temperature, 30 min; GST-TFs on glutathione beads, 16-mer random dsDNA library, 0.1% formaldehyde crosslink after washing; high values mean tight binding
# FLI1 = target: T1, FLI1 (Homo sapiens, UniProt Q01543 1-452); details: protein: recombinant; tags: N-terminal GST; dsDNA, one strand shown
# T1 sequence: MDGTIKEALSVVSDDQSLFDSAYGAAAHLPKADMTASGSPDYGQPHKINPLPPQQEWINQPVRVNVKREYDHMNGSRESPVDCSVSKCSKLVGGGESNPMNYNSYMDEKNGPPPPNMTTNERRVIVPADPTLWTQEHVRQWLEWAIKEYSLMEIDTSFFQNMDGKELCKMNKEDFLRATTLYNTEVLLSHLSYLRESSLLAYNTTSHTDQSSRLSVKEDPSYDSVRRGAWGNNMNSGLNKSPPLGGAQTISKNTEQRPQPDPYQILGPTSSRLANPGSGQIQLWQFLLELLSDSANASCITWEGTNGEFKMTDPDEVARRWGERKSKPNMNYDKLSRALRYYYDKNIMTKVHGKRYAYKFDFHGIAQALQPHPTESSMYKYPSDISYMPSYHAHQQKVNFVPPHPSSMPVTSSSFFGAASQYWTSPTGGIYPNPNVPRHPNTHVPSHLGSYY
# Outline: (§1)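 Pools of DNA-barcoded human transcription factors, expressed in yeast as GST fusions on glutathione beads and combined with a tag-only sample, were incubated with 200 nmole of a 16-mer random double-stranded DNA library. Incubation took 30 min at room temperature in Tris/NaCl/DTT/glycerol buffer and was followed by washing, 0.1% formaldehyde crosslinking, proximity ligation (BsaI/T4 ligase, 1 h, 37 °C), PCR amplification and sequencing on an Illumina NextSeq500. Binding signal is the ratio of a hexamer's read frequency for a factor to its frequency for the tag-only sample.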
# ELK1 = target: T2, ELK1 (Homo sapiens, UniProt P19419 1-428); details: protein: recombinant; tags: N-terminal GST; dsDNA, one strand shown
# T2 sequence: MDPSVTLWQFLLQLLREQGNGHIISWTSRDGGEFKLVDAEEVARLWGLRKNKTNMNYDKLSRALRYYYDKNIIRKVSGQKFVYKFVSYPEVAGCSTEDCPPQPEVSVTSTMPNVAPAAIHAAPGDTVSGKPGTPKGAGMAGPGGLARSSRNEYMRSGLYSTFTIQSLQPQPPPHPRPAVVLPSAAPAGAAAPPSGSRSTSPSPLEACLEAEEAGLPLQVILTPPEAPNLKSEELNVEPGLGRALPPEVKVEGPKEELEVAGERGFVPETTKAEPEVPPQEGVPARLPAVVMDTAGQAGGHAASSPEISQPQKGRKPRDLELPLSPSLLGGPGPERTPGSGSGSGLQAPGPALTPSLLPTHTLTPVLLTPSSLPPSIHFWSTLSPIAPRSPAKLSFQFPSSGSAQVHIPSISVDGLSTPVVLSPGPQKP
# Outline: as §1
# GABPA = target: T3, GABPA (Homo sapiens, UniProt Q06546 1-454); details: protein: recombinant; tags: N-terminal GST; dsDNA, one strand shown
# T3 sequence: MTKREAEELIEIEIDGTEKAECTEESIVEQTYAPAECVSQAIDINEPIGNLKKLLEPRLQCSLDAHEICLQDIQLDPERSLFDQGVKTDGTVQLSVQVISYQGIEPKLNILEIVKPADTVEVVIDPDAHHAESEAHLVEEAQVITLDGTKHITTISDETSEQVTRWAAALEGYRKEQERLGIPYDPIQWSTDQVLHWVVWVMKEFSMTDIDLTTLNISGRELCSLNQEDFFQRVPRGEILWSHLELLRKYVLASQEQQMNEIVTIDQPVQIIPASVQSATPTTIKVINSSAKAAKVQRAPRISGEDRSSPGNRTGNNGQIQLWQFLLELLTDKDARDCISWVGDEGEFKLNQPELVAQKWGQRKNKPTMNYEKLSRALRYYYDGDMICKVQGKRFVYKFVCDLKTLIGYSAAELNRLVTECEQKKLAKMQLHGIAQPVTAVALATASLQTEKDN
# Outline: as §1
# ERG = target: T4, ERG (Homo sapiens, UniProt P11308 1-479); details: protein: recombinant; tags: N-terminal GST; dsDNA, one strand shown
# T4 sequence: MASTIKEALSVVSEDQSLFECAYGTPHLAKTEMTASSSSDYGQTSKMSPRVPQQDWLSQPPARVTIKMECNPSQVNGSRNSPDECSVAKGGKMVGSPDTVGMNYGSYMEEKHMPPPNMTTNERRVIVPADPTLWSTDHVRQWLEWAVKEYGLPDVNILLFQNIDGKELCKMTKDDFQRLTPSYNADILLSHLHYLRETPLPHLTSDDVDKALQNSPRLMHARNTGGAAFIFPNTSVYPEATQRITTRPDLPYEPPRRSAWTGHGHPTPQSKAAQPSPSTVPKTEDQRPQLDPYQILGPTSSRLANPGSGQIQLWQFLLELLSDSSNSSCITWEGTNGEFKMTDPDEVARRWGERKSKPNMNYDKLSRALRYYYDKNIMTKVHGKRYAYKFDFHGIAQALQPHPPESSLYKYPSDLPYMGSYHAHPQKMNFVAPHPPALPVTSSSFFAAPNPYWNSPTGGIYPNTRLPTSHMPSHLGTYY
# Outline: as §1
# ELF1 = ELF1 (Homo sapiens, UniProt P32519 1-619); details: protein: recombinant; tags: N-terminal GST; dsDNA, one strand shown
# Outline: as §1
# EHF = target: T5, EHF (Homo sapiens, UniProt Q9NZC4 1-300); details: protein: recombinant; tags: N-terminal GST; dsDNA, one strand shown
# T5 sequence: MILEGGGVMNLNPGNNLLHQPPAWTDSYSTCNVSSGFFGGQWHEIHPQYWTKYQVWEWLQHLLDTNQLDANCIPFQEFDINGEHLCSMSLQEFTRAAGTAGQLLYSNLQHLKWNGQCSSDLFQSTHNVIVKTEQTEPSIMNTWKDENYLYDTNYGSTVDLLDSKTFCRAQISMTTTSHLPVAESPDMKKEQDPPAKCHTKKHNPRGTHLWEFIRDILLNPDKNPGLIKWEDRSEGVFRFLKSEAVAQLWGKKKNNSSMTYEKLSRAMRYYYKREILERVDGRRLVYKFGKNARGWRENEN
# Outline: as §1
# SPI1 = SPI1 (Homo sapiens, UniProt P17947 1-270); details: protein: recombinant; tags: N-terminal GST; dsDNA, one strand shown
# Outline: as §1
# SPIB = SPIB (Homo sapiens, UniProt Q01892 1-262); details: protein: recombinant; tags: N-terminal GST; dsDNA, one strand shown
# Outline: as §1
# ELK3 = target: T6, ELK3 (Homo sapiens, UniProt P41970 1-407); details: protein: recombinant; tags: N-terminal GST; dsDNA, one strand shown
# T6 sequence: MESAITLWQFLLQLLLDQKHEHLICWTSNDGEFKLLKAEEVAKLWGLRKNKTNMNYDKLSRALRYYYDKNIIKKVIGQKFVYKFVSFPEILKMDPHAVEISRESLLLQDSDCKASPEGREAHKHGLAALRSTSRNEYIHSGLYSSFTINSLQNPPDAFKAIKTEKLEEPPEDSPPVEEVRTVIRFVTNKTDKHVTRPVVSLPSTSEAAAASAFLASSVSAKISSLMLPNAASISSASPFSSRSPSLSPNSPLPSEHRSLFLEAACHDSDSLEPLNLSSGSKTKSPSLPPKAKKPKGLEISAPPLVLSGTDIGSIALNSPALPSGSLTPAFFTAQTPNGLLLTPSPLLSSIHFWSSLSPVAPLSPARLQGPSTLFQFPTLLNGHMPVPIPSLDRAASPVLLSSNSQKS
# Outline: as §1
# FEV = target: T7, FEV (Homo sapiens, UniProt Q99581 1-238); details: protein: recombinant; tags: N-terminal GST; dsDNA, one strand shown
# T7 sequence: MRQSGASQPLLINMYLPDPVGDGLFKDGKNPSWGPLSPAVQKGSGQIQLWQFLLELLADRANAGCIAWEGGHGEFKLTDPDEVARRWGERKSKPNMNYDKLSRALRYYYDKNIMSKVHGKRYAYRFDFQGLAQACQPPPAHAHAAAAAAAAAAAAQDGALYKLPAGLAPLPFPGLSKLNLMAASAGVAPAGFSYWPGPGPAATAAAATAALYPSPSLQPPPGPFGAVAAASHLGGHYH
# Outline: as §1
# ETV5 = ETV5 (Homo sapiens, UniProt P41161 1-510); details: protein: recombinant; tags: N-terminal GST; dsDNA, one strand shown
# Outline: as §1
# HSF1 = HSF1 (Homo sapiens, UniProt Q00613 1-529); details: protein: recombinant; tags: N-terminal GST; chain copies: 3; dsDNA, one strand shown
# Outline: as §1
# SPIC = target: T8, SPIC (Homo sapiens, UniProt Q8N5J4 1-248); details: protein: recombinant; tags: N-terminal GST; dsDNA, one strand shown
# T8 sequence: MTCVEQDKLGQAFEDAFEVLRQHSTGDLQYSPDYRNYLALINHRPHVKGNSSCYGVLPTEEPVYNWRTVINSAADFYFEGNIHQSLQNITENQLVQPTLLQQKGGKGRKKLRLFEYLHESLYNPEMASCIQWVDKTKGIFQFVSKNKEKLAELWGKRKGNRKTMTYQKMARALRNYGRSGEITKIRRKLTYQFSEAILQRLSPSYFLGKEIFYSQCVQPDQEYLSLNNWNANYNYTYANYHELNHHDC
# Outline: as §1
# ELF4 = ELF4 (Homo sapiens, UniProt Q99607 1-663); details: protein: recombinant; tags: N-terminal GST; dsDNA, one strand shown
# Outline: as §1
# ELK4 = target: T9, ELK4 (Homo sapiens, UniProt P28324-2 1-405); details: protein: recombinant; tags: N-terminal GST; dsDNA, one strand shown
# T9 sequence: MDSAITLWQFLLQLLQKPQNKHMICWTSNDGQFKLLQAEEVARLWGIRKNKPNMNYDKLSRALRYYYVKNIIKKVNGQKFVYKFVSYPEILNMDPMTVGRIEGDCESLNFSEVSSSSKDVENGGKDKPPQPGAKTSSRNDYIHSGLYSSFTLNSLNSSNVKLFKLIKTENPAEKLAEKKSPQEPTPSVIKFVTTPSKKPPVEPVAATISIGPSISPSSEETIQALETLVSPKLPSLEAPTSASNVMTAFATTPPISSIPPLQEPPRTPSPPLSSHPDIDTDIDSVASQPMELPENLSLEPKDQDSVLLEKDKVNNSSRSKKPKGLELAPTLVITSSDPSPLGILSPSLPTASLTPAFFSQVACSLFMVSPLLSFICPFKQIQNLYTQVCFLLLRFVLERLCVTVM
# Outline: as §1
# ETV2 = target: T10, ETV2 (Homo sapiens, UniProt O00321 1-342); details: protein: recombinant; tags: N-terminal GST; dsDNA, one strand shown
# T10 sequence: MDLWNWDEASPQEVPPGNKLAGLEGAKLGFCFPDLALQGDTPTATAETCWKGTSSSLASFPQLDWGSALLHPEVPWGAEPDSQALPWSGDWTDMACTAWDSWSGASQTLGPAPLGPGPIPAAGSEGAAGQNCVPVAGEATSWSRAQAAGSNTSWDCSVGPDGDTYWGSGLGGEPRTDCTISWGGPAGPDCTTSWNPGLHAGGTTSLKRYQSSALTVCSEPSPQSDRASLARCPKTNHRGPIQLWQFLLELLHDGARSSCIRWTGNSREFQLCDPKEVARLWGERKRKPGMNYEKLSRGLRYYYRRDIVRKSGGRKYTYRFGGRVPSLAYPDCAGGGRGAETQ
# Outline: as §1
# ELF3 = target: T11, ELF3 (Homo sapiens, UniProt P78545 1-371); details: protein: recombinant; tags: N-terminal GST; dsDNA, one strand shown
# T11 sequence: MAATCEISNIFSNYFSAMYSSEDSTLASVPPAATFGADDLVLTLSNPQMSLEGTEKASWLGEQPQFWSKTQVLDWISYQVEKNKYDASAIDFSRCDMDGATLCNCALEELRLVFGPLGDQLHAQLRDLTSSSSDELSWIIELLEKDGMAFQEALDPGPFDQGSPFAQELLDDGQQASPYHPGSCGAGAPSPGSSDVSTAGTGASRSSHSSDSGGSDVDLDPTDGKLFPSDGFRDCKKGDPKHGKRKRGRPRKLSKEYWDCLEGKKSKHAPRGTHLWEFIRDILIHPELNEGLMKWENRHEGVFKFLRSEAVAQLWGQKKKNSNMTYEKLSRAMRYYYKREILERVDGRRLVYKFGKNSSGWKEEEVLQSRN
# Outline: as §1
# CRX = CRX (Homo sapiens, UniProt O43186 1-299); details: protein: recombinant; tags: N-terminal GST; dsDNA, one strand shown
# Outline: as §1
# ETV1 = ETV1 (Homo sapiens, UniProt P50549 1-477); details: protein: recombinant; tags: N-terminal GST; dsDNA, one strand shown
# Outline: as §1
# CRX, sequence (O43186 whole entry): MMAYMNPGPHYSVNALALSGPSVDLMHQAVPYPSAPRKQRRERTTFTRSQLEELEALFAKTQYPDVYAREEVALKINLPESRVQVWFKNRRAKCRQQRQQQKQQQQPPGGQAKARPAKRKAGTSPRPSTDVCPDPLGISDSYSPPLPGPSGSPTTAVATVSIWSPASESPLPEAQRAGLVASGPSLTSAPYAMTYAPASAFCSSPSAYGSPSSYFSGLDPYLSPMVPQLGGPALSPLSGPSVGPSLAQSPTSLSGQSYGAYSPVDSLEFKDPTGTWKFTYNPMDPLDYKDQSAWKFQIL
# ELF1, sequence (P32519 whole entry): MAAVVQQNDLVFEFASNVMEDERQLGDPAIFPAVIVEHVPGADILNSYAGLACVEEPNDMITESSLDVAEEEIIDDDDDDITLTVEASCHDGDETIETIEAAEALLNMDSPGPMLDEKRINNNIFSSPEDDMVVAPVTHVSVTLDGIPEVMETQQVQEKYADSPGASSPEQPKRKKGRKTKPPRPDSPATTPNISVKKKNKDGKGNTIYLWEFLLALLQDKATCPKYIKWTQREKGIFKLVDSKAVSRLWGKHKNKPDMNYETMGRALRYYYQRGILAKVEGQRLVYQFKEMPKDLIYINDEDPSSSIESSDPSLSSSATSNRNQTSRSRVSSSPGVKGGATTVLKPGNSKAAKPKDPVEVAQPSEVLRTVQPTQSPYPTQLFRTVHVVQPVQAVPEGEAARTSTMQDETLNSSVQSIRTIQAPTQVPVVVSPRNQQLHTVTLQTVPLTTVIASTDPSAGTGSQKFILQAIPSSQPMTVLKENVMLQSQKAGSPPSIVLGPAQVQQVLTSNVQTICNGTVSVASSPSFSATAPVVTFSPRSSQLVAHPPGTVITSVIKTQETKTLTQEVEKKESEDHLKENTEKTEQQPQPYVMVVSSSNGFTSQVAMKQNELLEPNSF
# SPIB, sequence (Q01892 whole entry): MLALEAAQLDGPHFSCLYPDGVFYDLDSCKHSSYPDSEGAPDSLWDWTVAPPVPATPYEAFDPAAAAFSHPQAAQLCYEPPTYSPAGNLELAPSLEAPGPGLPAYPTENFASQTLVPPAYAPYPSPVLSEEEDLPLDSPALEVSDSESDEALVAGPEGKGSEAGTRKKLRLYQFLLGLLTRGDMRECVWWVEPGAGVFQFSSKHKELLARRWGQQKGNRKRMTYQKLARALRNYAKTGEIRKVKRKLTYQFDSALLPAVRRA
# ELF4, sequence (Q99607 whole entry): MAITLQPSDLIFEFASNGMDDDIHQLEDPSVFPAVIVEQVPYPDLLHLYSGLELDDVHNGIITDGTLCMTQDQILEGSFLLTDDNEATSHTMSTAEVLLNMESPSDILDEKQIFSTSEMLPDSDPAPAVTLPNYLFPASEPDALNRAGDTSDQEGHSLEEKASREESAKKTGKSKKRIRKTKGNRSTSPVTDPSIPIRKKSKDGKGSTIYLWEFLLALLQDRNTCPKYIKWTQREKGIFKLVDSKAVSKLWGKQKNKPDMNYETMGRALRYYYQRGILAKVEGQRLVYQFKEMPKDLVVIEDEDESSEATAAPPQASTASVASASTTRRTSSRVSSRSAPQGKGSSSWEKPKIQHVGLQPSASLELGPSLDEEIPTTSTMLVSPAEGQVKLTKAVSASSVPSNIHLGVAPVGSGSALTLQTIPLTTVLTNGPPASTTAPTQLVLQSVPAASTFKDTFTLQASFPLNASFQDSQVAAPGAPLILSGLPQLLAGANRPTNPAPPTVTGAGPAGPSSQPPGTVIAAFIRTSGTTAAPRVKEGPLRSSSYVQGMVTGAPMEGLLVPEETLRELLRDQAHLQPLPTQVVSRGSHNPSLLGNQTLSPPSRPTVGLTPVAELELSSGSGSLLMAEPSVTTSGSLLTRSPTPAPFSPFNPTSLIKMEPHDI
# ETV1, sequence (P50549 whole entry): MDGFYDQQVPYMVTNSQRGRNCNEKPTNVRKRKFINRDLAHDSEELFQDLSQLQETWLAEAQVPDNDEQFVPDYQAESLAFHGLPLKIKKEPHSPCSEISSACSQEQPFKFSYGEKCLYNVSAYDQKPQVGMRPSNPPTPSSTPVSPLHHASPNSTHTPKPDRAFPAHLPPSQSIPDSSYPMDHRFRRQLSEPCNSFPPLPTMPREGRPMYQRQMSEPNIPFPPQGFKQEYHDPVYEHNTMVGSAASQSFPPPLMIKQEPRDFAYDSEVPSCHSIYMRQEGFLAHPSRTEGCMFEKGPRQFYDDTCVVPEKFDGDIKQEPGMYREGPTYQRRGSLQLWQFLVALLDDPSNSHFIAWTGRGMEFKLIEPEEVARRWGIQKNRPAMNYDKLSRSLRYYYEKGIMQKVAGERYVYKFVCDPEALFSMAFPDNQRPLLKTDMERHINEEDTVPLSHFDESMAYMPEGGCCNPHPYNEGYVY
# HSF1, sequence (Q00613 whole entry): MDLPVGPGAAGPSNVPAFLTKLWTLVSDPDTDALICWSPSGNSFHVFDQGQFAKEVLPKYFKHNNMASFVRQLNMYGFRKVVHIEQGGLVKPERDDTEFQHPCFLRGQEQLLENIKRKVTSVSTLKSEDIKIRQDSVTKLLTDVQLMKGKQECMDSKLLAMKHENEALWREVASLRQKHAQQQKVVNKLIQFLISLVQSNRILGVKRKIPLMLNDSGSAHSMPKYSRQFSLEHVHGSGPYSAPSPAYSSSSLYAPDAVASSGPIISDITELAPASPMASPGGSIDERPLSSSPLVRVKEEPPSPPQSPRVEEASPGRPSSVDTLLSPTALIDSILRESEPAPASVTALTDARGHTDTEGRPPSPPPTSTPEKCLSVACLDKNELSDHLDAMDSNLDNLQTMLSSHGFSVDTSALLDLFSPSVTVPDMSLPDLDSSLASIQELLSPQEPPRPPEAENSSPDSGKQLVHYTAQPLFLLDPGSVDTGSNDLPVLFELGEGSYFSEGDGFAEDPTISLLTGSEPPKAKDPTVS
# ETV5, sequence (P41161 whole entry): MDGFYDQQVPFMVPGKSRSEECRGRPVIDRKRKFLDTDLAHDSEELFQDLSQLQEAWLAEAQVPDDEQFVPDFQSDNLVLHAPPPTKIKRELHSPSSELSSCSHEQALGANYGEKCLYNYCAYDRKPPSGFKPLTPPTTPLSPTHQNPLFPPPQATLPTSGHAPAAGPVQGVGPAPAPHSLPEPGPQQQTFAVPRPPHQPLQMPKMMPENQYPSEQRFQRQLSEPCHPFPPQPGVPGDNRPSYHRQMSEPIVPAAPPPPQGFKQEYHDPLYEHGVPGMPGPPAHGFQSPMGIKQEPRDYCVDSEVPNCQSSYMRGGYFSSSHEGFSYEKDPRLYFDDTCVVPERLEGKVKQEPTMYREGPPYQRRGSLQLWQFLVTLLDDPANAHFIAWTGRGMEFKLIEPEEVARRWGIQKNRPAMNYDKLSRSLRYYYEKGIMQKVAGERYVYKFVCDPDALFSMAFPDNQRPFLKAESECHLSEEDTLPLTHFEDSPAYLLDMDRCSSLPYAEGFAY
sequence,measurement,setting,value
CCTCCT,binding signal,FLI1,"1.72 fold enrichment (6-mer frequency, TF over GST control)"
same,binding signal,ELK1,"1.45 fold enrichment (6-mer frequency, TF over GST control)"
same,binding signal,GABPA,"1.57 fold enrichment (6-mer frequency, TF over GST control)"
same,binding signal,ERG,"1.45 fold enrichment (6-mer frequency, TF over GST control)"
same,binding signal,ELF1,"1.5 fold enrichment (6-mer frequency, TF over GST control)"
same,binding signal,EHF,"1.42 fold enrichment (6-mer frequency, TF over GST control)"
same,binding signal,SPI1,"1.7 fold enrichment (6-mer frequency, TF over GST control)"
same,binding signal,SPIB,"1.61 fold enrichment (6-mer frequency, TF over GST control)"
same,binding signal,ELK3,"1.48 fold enrichment (6-mer frequency, TF over GST control)"
same,binding signal,FEV,"1.46 fold enrichment (6-mer frequency, TF over GST control)"
same,binding signal,ETV5,"1.59 fold enrichment (6-mer frequency, TF over GST control)"
same,binding signal,HSF1,"1.3 fold enrichment (6-mer frequency, TF over GST control)"
same,binding signal,SPIC,"1.47 fold enrichment (6-mer frequency, TF over GST control)"
same,binding signal,ELF4,"1.66 fold enrichment (6-mer frequency, TF over GST control)"
same,binding signal,ELK4,"1.61 fold enrichment (6-mer frequency, TF over GST control)"
same,binding signal,ETV2,"1.45 fold enrichment (6-mer frequency, TF over GST control)"
same,binding signal,ELF3,"1.2 fold enrichment (6-mer frequency, TF over GST control)"
same,binding signal,CRX,"1.32 fold enrichment (6-mer frequency, TF over GST control)"
same,binding signal,ETV1,"1.52 fold enrichment (6-mer frequency, TF over GST control)"
